# Bioassay records: PubChem BioAssay, National Center for Advancing Translational Sciences (NCATS)
# Sampled rows, rich in hits. Any-hit rate of the full collection: about 2.8%.
# WRN inhibitor = blocks human WRN helicase. WRN helicase unwinding, fluorescent forked duplex, kinetic. AID 651768. Q14191. 360,000 compounds, 0.46% hits. Potency, µM (titrated, usually from 114 µM), usual class: inhibitors; also: nearly all actives have a fitted effect of over 55% in size
#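 Kinetic red-fluorescence monitoring (525/598 nm) tracks WRN helicase activity after 100 nM fluorophore-quencher forked duplex and 2 mM ATP are added to 20 nM enzyme pretreated 15 min at room temperature with compound.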
# POLB inh = DNA polymerase beta (human) inhibition. P06746. Pol beta primer extension/strand displacement, fluorescence kinetic. Potency, µM (titrated, usually from 114 µM), actives largely listed as inhibitors. 340,000 compounds, 1.3% hits
#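 10 nM enzyme + cpd, 15 min RT; start with substrate 50 nM final; read 0 min and after 10 min RT. Corrected, normalized data; 4-parameter Hill curve fit.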
# Pol iota inh = blocks human DNA polymerase iota activity; Pol iota fluorescent replication assay, 10 min; AID 588590; Q9UNA4; Potency, µM (series often up to 115 µM), hits mostly inhibitors; 390,000 compounds, 1% hits
#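 Pol iota at 10 nM preincubated 15 min with compounds at room temperature; reaction started with fluorescent substrate, 50 nM final. Fluorescence read kinetically at 0 and 10 min; buffer-only wells as negative control.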
# Pol eta inh-1 = blocks human DNA polymerase eta activity; Potency, µM (top dose mostly 114 µM), actives largely listed as inhibitors; Q9Y253; 390,000 compounds, 1.2% hits; AID 588591; recombinant Pol eta, fluorescent DNA replication assay
#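 Fluorescent replication assay: 50 nM final substrate added after a 15 min room-temperature compound preincubation with 10 nM enzyme. Signal taken at 0 min and again at 10 min.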
# Pol kappa inh-1 = DNA polymerase kappa (human) inhibition; Q9UBT6; purified Pol kappa, fluorescent DNA synthesis assay, 10 min; Potency, µM (titrated, usually from 107 µM), hits mostly inhibitors; 400,000 compounds, 0.53% hits
#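 Kinetic fluorescence screen: compound preincubated 15 min RT with 10 nM enzyme; 50 nM substrate (final) initiates; reads at 0/10 min.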
# PI5P4Ka inh = inhibitors of human PI5P4K alpha; P48426; PI5P4Kalpha enzyme, ADP-Glo luminescence, 60 min; active compounds read low; max response, %; 330,000 compounds, 1.2% hits; AID 652105; active = max response of -50% or lower; inconclusive = between -30% and -50%; inactive = -30% or higher; also: value at the top dose of about 77 µM
# Target sequence (P48426 whole entry, looked up): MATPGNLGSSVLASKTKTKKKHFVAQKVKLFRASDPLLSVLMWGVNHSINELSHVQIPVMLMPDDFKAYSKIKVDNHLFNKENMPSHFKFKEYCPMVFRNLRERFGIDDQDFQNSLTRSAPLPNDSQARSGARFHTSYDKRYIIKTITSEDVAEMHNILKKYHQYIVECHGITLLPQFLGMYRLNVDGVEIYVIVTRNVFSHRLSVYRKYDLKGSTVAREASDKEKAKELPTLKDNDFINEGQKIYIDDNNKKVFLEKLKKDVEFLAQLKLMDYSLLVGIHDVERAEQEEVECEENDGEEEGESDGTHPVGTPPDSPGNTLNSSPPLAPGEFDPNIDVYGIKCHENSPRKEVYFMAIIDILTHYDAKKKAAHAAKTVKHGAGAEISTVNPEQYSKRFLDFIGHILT
#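 Compounds were pin-transferred onto PI5P4Kalpha and substrate in HEPES pH 7.4 buffer with EGTA, CHAPS and 5% DMSO. ATP (5 microM final) started the reaction, which ran 60 minutes at room temperature before ADP-Glo detection.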
# GALK confirm = galactokinase (human) inhibition, confirmation; 150 compounds, 70% hits; Potency, µM (doses to about 115 µM), actives largely listed as inhibitors; purified GALK, Kinase-Glo ATP depletion luminescence; shares compounds with Pol eta inh-1
# GALK redox cs = generates H2O2 by redox cycling, flagging GALK artifacts. shares compounds with Pol eta inh-1. Phenol red-HRP H2O2 redox cycling, absorbance 600 nm. Potency, µM (titrated, usually from 115 µM), actives largely listed as inhibitors. 150 compounds, 40% hits. AID 2035
# HEK293 tox = HEK-293 cytotoxicity, GALK inhibitor secondary. AID 2547. shares compounds with Pol eta inh-1. Potency, µM (top dose mostly 46.1 µM), usual class: inhibitors. HEK-293 viability, ATP luminescence (CellTiter-Glo), 24/48 h. 170 compounds, 10% hits
# Pol kappa inh-2 = confirmation of human DNA polymerase kappa inhibitors | shares compounds with Pol eta inh-1 | purified Pol-kappa, fluorescent strand-displacement substrate | Potency, µM, most hits filed as inhibitors | 920 compounds, 76% hits | AID 720501
# Pol eta inh-2 = Pol eta (human) inhibition, cherry-pick confirmation; shares compounds with Pol eta inh-1; Pol eta primer extension, TAMRA/BHQ fluorescence, 10 min; Potency, µM, most hits filed as inhibitors; 2,600 compounds, 64% hits
# Numbers stand for hits; 0 = inactive; ? = inconclusive; - = no result given; [ ] = remark or other dose. Unless noted, calls follow the shape of the dose curve; as a rule, active = well fitted curve in the direction sought with a large enough effect; inconclusive = small, poorly fitted or top-dose-only effect, or another doubt; inactive = no such curve, though single readings can be large; an effect the other way counts as inactive or inconclusive.
SMILES,WRN inhibitor,POLB inh,Pol iota inh,Pol eta inh-1,Pol kappa inh-1,PI5P4Ka inh,Pol eta inh-2,others
O=c1c(O)c(-c2ccccc2O)oc2cc(O)cc(O)c12,-,-,-,-,0,-,-,
Cc1ccc(CC(=O)c2ccc(Cl)cc2)cc1,0,0,0,0,0,0,-,
O=C(N=Nc1c(O)[nH]c2ccc([N+](=O)[O-])cc12)c1cc(-c2ccccc2Cl)nc2ccccc12,0[11.6 µM],?,?,?,0,?,-,Pol kappa inh-2=?
O/N=C(/C[n+]1ccsc1)c1ccc(I)cc1,-,-,0,-,0,-,-,
CC1CCC2(C1)N=C(Nc1nc3ccccc3o1)NC1=C2C(=O)CCC1 (stereo not drawn),-,-,-,-,-,-,-,HEK293 tox=?
CCOC(=O)Cn1c(=O)oc2cc(S(=O)(=O)N3CCN(c4cccc(C)c4C)CC3)ccc21,-,0,0,0,0,-,-,
CC(=O)c1coc2c1cc(O)c1ccccc12,0,0,0,0,0,-,-,
O=C(NCCCC(NC(=O)OCc1ccccc1)C(=O)O)OCc1ccccc1 (stereo not drawn),0,0,0,0,0,0,-,
COc1ccc2cc(C(=O)NCc3ccccc3)c(=Nc3ccc(C(=O)O)cc3)oc2c1,0,0,0,32µM,0,0,?,
Cc1ccc(C)c(N=Cc2cc3c(cc2[N+](=O)[O-])OCO3)c1,0,?,0,0,0,0,-,
Cc1ccc(S(=O)(=O)/N=C2/NC(=O)/C(=C/c3cc([N+](=O)[O-])ccc3O)S2)cc1,?,0,28µM,28µM,?,0,-,Pol kappa inh-2=?
O=C(NNC(=O)c1ccccc1C(=O)O)c1cc2ccccc2o1,0,0,?,0,0,0,-,GALK confirm=33.5µM;GALK redox cs=0;HEK293 tox=0
O=C(/C=C/C(=O)Oc1ccccc1C(=O)O)Oc1ccccc1C(=O)O,-,-,-,-,0,-,-,
N#C/C(=C\c1ccc(O)c(O)c1)C(=O)N1CCCC1,0[11.6 µM],0,?,?,0,0,-,
O=C(/C=C/c1c(F)cccc1Cl)c1ccc(O)cc1,0,0,?,0,0,0,-,
CS(=O)(=O)C1=NSC2=NC(=O)/C(=C\c3cccn3-c3ccc(Cl)cc3)C(=N)N21,0,22µM,?,22µM,0,-81,?,
Cc1cc(C)cc(-n2c(SCC(N)=O)nc3c(oc4ccccc43)c2=O)c1,-,0,0,0,0,-,-,
CCCC[C@]12Cc3cc(C#N)ccc3C(O1)c1c(c3ccccc3oc1=O)O2,-,0[22.9 µM],-,-,-,-,-,
CSc1ccc(CCNC(=O)C(C)n2c(C)c3cnn(-c4ccccc4)c(=O)c3c2C)cc1 (stereo not drawn),-,0,0,0,0,-,-,
O=C(/C=C/c1ccc(-c2ccccc2[N+](=O)[O-])o1)c1ccco1,?,?,?,39.8µM,?,0,75.7,
O=C1C2C3C=CC(CC3)C2C(=O)N1/N=C/c1ccc(O)c(O)c1 (stereo not drawn),0,?,?,4µM,?,?,?,
CC(C)Nc1nc2ccccc2c(=O)[nH]1,0,0,0,0,0,0,-,
COc1cc(C(=O)OCC(=O)Nc2cc(C)on2)c([N+](=O)[O-])cc1OC,0,0,0,0,0,0,-,
CCOc1cccc(C(c2c(C)n(C)n(-c3ccccc3)c2=O)c2c(C)n(C)n(-c3ccccc3)c2=O)c1OC,0,0,0,0,0,0,-,
CCOc1cc(CNc2nn[nH]n2)ccc1OCC(=O)NC(C)(C)C,0,0,0,0,0,0,-,
SMILES,WRN inhibitor,POLB inh,Pol iota inh,Pol eta inh-1,Pol kappa inh-1,PI5P4Ka inh,Pol eta inh-2,others
Cc1ccc(C)c(Cn2nnc3c(=O)[nH]c(C(=O)NCc4ccco4)nc32)c1,?,0,22µM,32µM,89µM,-,76,
O=C(O)c1ccc(CNc2ccccc2C(=O)O)cc1,0,11µM,?,?,?,0,?,
O=C(O)/C=C/C(=O)Nc1ccc(C2(c3ccc(NC(=O)/C=C/C(=O)O)cc3)c3ccccc3-c3ccccc32)cc1,0[11.6 µM],50µM,?,50µM,0,-58,?,
O=C1/C(=C/c2ccc(C(=O)O)cc2)CCC/C1=C\c1ccc(C(=O)O)cc1,0,0,?,8.9µM,0,?,30,
COc1ccc(/C=N/Nc2nc(C)cc(-c3ccccc3)n2)c(OC)c1,0,0,0,0,0,0,-,
O=C(O)Cc1ccc(NC(=O)c2ccc(NC(=O)c3ccco3)cc2)cc1,0[11.6 µM],?,45µM,25µM,?,-,43,
C#CCOc1ccc(/C=C2/C(=O)N(c3cccc(C(=O)O)c3)N=C2C)cc1OC,?,0,2µM,50µM,0,0,?,
Cc1ccc(NC(=O)CN(C)S(=O)(=O)c2ccc3[nH]c(=O)oc3c2)c(C)c1,0[11.6 µM],?,0,79µM,0,0,27,
O=C1/C(=C/c2cccc(F)c2)SC(=S)N1NS(=O)(=O)c1ccccc1,0,0,?,0,0,?,-,
O=CC(O)C(O)C(O)C(O)CO (stereo not drawn),-,-,-,-,0,-,-,
CC1=C(C(N)=O)C(c2cccs2)n2nc(-c3cccc(Cl)c3)nc2N1 (stereo not drawn),0,0,0,0,0,0,-,GALK confirm=?;GALK redox cs=0;HEK293 tox=0
Cc1occc1C(=O)NCc1ccc2c(c1)OCO2,0,0,0,?,0,0,-,
COc1ccc(C(=O)COc2ccccc2C(=O)Nc2ccccc2)cc1,0,0,0,0,0,0,-,
O=C(NNc1cc(N2CCOCC2)nc(N2CCOCC2)n1)c1ccc([N+](=O)[O-])cc1,0[11.6 µM],0,6.31µM,89.1µM,0,0,-,GALK confirm=23.7µM;GALK redox cs=4.21µM;HEK293 tox=0
O=C1C=CC(=O)N1CCCCCCCCCCN1C(=O)C=CC1=O,3.2µM,-,?,35µM,0,-51,-,Pol kappa inh-2=?
Cn1cc(S(=O)(=O)N2CCCC2)cc1C(=O)O,0,-,?,22µM,0,0,-,Pol kappa inh-2=?
N=C1/C(=C\c2coc3ccccc3c2=O)C(=O)N=C2SC=CN12,0,?,0,40µM,?,0,?,
